# In PubChem BioAssay (EPA / NIEHS):
# “And” between values parts separate entries of the source, which are not always exact repeats. Identical values can stand only once. Where a structure was tested more than once in an assay, its records may differ in their call. The source made the active and inactive calls. How the source made its calls: active means hit-call score of the fitted dose curve at least 0.9, where 1 is the maximum; inactive means score below 0.9.
# Read-out: Interleukin-8 (IL8), CXCL8 (gene 3576)
# Assay: BSK_LPS_IL8: BioMAP Diversity Plus: LPS Assay for Interleukin-8 (IL8) Biomarker Activity (AID 2283078)
# Details: primary human HUVEC with PBMC; actives raise or lower the signal
# Procedure: BSK_LPS is a cell-based, multiplexed-readout assay that uses umbilical vein endothelium and peripheral blood mononuclear cells, a human vascular primary cell co-culture, with measurements taken at 24 hours after chemical dosing in a 96-well plate.BSK_LPS_IL8 is an assay component measured in the BSK_LPS assay. It measures IL-8 antibody related to regulation of gene expression using ELISA technology.Data from the assay component BSK_LPS_IL8 was analyzed into 1 assay endpoint. This assay endpoint, BSK_LPS_IL8, was analyzed with bidirectional fitting relative to DMSO as the negative control and baseline of activity. Using a type of binding reporter, gain or loss-of-signal activity can be used to understand changes in the signaling as they relate to the gene CXCL8. Furthermore, this assay endpoint can be referred to as a primary readout, because this assay has produced multiple assay endpoints where this one serves a signaling function. To generalize the intended target to other relatable targets, this assay endpoint is annotated to the cytokine intended target family, where the subfamily is interleukins.
# The levels of cell surface (or secreted, indicated by the prefix "s") biomarker endpoints were measured by ELISA. Overt cytotoxicity to cells in confluent adherent cultures (all systems other than the BT system) was assessed by measuring total protein levels using sulforhodamine B (SRB) staining in parallel cultures at the time of biomarker measurements, indicated as SRB endpoints. For proliferation assays for adherent cell types, individual cell types are cultured at sub-confluence and relative cell numbers quantified by SRB staining at time points optimized for each system (48 h: 3C and CASM3C systems; 72 h: BT and HDF3CGF systems; 96 h: SAg system). SRB was performed by staining cells with 0.1% SRB after fixation with 10% TCA and reading wells at 560 nm.Viability and proliferation of PBMC (T cells) was quantified by Alamar Blue reduction for the SAg and BT systems. For PBMC viability (referred to as PBMC Cytotoxicity within the assay endpoint names), cells were plated (75,000/well in a 96-well plate) and then chemical samples added for 1 h before addition of activators, SEB and TSST-1 (20 ng/mL final concentration each). Cells were incubated for 90 h. Then, Alamar Blue (20 uL/well) (Invitrogen, Cat DAL1100) was added for 6 h, and the plates were read with a fluorescence microplate reader at 546/580 nm (excitation/emission). For PBMC proliferation, cells were plated and activated as above but incubated for only 16 h prior to addition of Alamar Blue. Plates were read after 6 h.
SMILES,outcome,AC50
CCCCOCCOCCOC(=O)CCCCC(=O)OCCOCCOCCCC,inactive,
FC(F)(F)C(F)(F)C(F)(F)CI,inactive,1.84 µM (active)
O=S(=O)(OCC(F)F)C(F)(F)F,inactive,
OCC(F)(F)C(F)(F)C(F)(F)C(F)F,inactive,
NC(=O)C(F)(F)C(F)(F)C(F)(F)C(F)(F)F,inactive,
FC(F)(F)C(F)(F)C(F)(F)C(F)(F)C(F)(F)C(F)(F)C(F)(F)C(F)(F)CCS,inactive,
O[Si](c1ccccc1)(c1ccccc1)c1ccccc1,inactive,
C=C(C)C(=O)OCC(F)(F)C(F)(F)C(F)(F)C(F)(F)C(F)(F)C(F)(F)C(F)(F)F,inactive,
O=C(Cl)C(F)(F)C(F)(F)C(F)(F)C(F)(F)C(F)(F)C(F)(F)C(F)(F)C(F)(F)F,inactive,51.2 µM (active)
CCCCCCCCC(F)(F)C(F)(F)C(F)(F)C(F)(F)C(F)(F)C(F)(F)F,inactive,
OCC(F)(F)C(F)(F)C(F)(F)C(F)(F)C(F)(F)C(F)F,inactive,
CCN(CC)c1ccc2c(C)cc(=O)oc2c1,inactive,
FC(F)(F)C(F)(F)C(F)(F)C(F)(F)C(F)(F)C(F)(F)CCS,inactive,
O=C(O)C(F)(F)C(F)(F)C(F)(F)C(F)(F)C(F)(F)C(F)(F)C(F)(F)C(F)(F)C(F)(F)C(F)F,inactive,55 µM (active)
CCO[Si](CCC(F)(F)C(F)(F)C(F)(F)C(F)(F)C(F)(F)C(F)(F)F)(OCC)OCC,inactive,
CCCCC(CC)COP(=O)(O)OCC(CC)CCCC (stereo not given),inactive,
CCc1ccc(C(c2ccc(CC)cc2)C(Cl)Cl)cc1,inactive,
N=C(N)C(F)(F)C(F)(F)C(F)(F)C(F)(F)C(F)(F)C(F)(F)C(F)(F)F,inactive,46.8 µM (active)

SMILES,outcome,AC50
FC1CC(F)(F)C(F)(F)C1(F)F (stereo not given),inactive,
O=C(O)C(F)(F)C(F)(F)C(F)(F)C(F)(F)C(F)(F)C(F)(F)C(F)(F)C(F)(F)C(F)(F)C(F)(F)C(F)(F)C(F)(F)C(F)(F)F,inactive,2.24 µM (active)
CCCCCCCOC(=O)c1ccccc1C(=O)OCCCCCCC,inactive,
CCc1c(Br)c(Br)c(Br)c(Br)c1Br,inactive,
FC(F)(F)C(F)(F)C(F)(F)C(F)(F)C(F)(F)C(F)(F)C(F)(F)Br,inactive,
O=S(=O)(O)C(F)(F)C(F)(F)C(F)(F)C(F)(F)C(F)(F)C(F)(F)C(F)(F)F,inactive,
FC(F)(F)C(F)(F)CNCC(F)(F)C(F)(F)F,inactive,
O=C(O)C(F)(F)C(F)(F)C(F)(F)C(F)(F)F,inactive,
OCCCC(F)(F)C(F)(F)C(F)(F)C(F)(F)C(F)(F)C(F)(F)C(F)(F)F,,53.5 µM (active) and 54.5 µM (active)
OCC(F)(F)C(F)(F)C(F)(F)C(F)(F)C(F)(F)C(F)(F)F,inactive,
CCCCNc1ccccc1,inactive,
FC(F)(F)C(F)(F)C(F)(F)C(F)(F)C(F)(F)C(F)(F)CC1CO1 (stereo not given),inactive,
CO[Si](OC)(c1ccccc1)c1ccccc1,inactive,
O=C(O)C=C(C(F)(F)F)C(F)(F)F,inactive,
O=C(O)C(F)(OC(F)(F)C(F)(OC(F)(F)C(F)(F)C(F)(F)F)C(F)(F)F)C(F)(F)F (stereo not given),inactive,
C#C[C@]1(O)CC[C@H]2[C@@H]3CCc4cc(OC)ccc4[C@H]3CC[C@@]21C,inactive,
FC(F)(Br)C(F)(F)C(F)(F)C(F)(F)C(F)(F)C(F)(F)Br,inactive,
